Source: PubChem BioAssay (NCI)
About 83,000 compounds went through this panel and 20% of them were active in at least one assay; those are over-represented in the sample as a whole.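 Results are percent growth after 48 hours of single-concentration exposure. 100 means growth as in untreated cells, lower positive values show inhibition; negative values down to -100 show cell death.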 Unmarked numbers belong to inactive results. Activity calls are given as the source filed them. How the source made its calls: active means growth percent below 10; inactive means the rest.

Legend:
Assay in all cases: NCI-60 one-dose screen, 48 h (100 = growth as untreated, 0 = no growth, -100 = all killed)
Details in all cases: 10 µM unless noted
SN12C renal = system: SN12C renal
UO-31 renal = system: UO-31 renal
TK-10 renal = system: TK-10 renal
ACHN renal = system: ACHN renal
CAKI-1 renal = system: CAKI-1 renal
A498 renal = system: A498 renal
CCRF-CEM leukemia = system: CCRF-CEM leukemia
RPMI-8226 leukemia = system: RPMI-8226 leukemia
OVCAR-8 ovarian = system: OVCAR-8 ovarian
OVCAR-5 ovarian = system: OVCAR-5 ovarian
OVCAR-4 ovarian = system: OVCAR-4 ovarian
SK-OV-3 ovarian = system: SK-OV-3 ovarian
IGROV1 ovarian = system: IGROV1 ovarian
OVCAR-3 ovarian = system: OVCAR-3 ovarian
HS 578T breast = system: HS 578T breast
NCI/ADR-RES ovarian = system: NCI/ADR-RES ovarian
MOLT-4 leukemia = system: MOLT-4 leukemia
SR leukemia = system: SR leukemia

| SMILES | growth (SN12C renal) | growth (UO-31 renal) | growth (TK-10 renal) | growth (ACHN renal) | growth (CAKI-1 renal) | growth (A498 renal) | growth (CCRF-CEM leukemia) | growth (RPMI-8226 leukemia) | growth (OVCAR-8 ovarian) | growth (OVCAR-5 ovarian) | growth (OVCAR-4 ovarian) | growth (SK-OV-3 ovarian) | growth (IGROV1 ovarian) | growth (OVCAR-3 ovarian) | growth (HS 578T breast) [%] | growth (NCI/ADR-RES ovarian) [%] | growth (MOLT-4 leukemia) | growth (SR leukemia) |
| --- | --- | --- | --- | --- | --- | --- | --- | --- | --- | --- | --- | --- | --- | --- | --- | --- | --- | --- |
| COc1ccc2nc3cc(Cl)ccc3c(N3CCN(c4ccnc(N5CCOCC5)n4)CC3)c2c1 | 32.3% | 57.2% | 63.7% | 27.4% | 59.7% | 60.6% | -18.4% (active) | 11.3% | 59.2% | 83.8% | 55.6% | 85.5% | 77.8% | 4.76% (active) | 99.2 | 73.2 |  |  |
| O=C(CCN1CCOCC1)Nc1ccc(Cn2nnc3c2C(=O)c2nnn(Cc4ccc(NC(=O)CCN5CCOCC5)cc4)c2C3=O)cc1 | -40.7% (active) |  | 123% | 96.6% | 90.6% |  | -15.4% (active) | 5.5% (active) | 45.6% | 110% | -81.4% (active) | 95.4% |  | -1.65% (active) | 44.9 | 109 |  |  |
| CC(=O)N1CC(Nc2ccc(OC(F)(F)F)cc2)=CC1=O | 56.7% | 65.7% | 51.9% | 53.4% | 30% |  | 11% | 21.9% | 26.1% | 92.6% | 87.2% | 31.3% | 50.3% | 9.26% (active) | 38.9 | 15.4 | 27.1% | 25.3% |
| O=C1/C(=C/c2ccc(Cl)cc2Cl)CN(S(=O)(=O)c2ccccc2)C/C1=C\c1ccc(Cl)cc1Cl | -47.5% (active) | -61.4% (active) |  | 2.01% (active) | -66.1% (active) | 76.4% | -13.2% (active) | -21.9% (active) | 13.6% | -3.2% (active) | 22.6% | 44.7% | -24.3% (active) | -36.4% (active) | 37.9 | 20.5 | 3.37% (active) | -11.6% (active) |
| COc1ccc2nc3cc(Cl)ccc3c(N3CCN(c4nccc(Nc5ccccc5)n4)CC3)c2c1 | 62% | 43.7% | 65.6% |  | 51.2% | 16.6% | 7.71% (active) | 45.2% | 67.8% | 99.5% | 50.8% | 96.2% | 78.8% | 50.7% | 88.1 | 69.9 | 5.37% (active) | 26.9% |
| CN(C)CCCC(=O)Nc1ccc(Cn2nnc3c2C(=O)c2nnn(Cc4ccc(NC(=O)CCCN(C)C)cc4)c2C3=O)cc1 | -29.4% (active) | 94.5% | 116% | 102% | 91% | 72.9% | 16.8% | 76.1% | 86.6% | 115% | -98.6% (active) | 89.8% | 57.3% | 4.3% (active) | 112 | 108 | 11.4% | 74.7% |
| O=c1c2cccc3c(NC4CCCCC4)ccc(c32)c2nc3ccccc3n12 | 87% | 41.4% |  | 72.9% | 47.2% | 99.1% | 65.4% | 75.6% | 97.9% | 103% | 80.1% | 98.3% | 41.2% | 86.8% | 96 | 95.5 | 49.8% | 1.11% (active) |
| COc1ccc(C(=O)/C=C/c2c(Cl)c3c(c(OC)c2Cl)OCC(=O)N3)cc1 | 27.8% | 56.7% | 57.3% | 41.8% | 20.2% |  | 5.04% (active) | 3.79% (active) | 6.16% (active) | 76.8% | 47.2% | 77.9% | 63.1% | 10.9% | 39.4 | 19.4 | 0.538% (active) | 3.68% (active) |
| Cc1sc2nc3[nH]/c(=C\c4ccc(Cl)cc4)c(=O)n3c(=O)c2c1C | 98.1% | 103% | 102% | 101% | 105% | 99.5% |  | 97.1% | 103% | 81.7% | 105% | 105% |  | 107% | 111 | 107 | 94.1% | 86.6% |
| Cc1ccc(S(=O)(=O)n2cc(-c3csc(-c4cn(C)c5ncccc45)n3)c3ccccc32)cc1 | 77.6% | 57.3% |  | 53% | 48.1% | 52.2% | 37.4% | 71.1% | 80.5% | 81.9% | 71.5% | 70.2% | 56.3% | 30.3% | 85.8 | 43.3 | 49.3% | 2.53% (active) |
| O=C1Nc2ccccc2C12CC(c1ccc(Cl)cc1)=NN2 (stereo unspecified) | 88.8% | 69.2% | 115% | 91% | 74.6% |  | 88.3% | 77.8% | 95.2% | 95.8% | 98.6% | 107% | 101% | 116% | 107 | 108 | 83.8% | 86.2% |
| CSc1nc(NCCCNc2ccnc3cc(Cl)ccc23)cc(-c2ccccc2)n1 | 79.5% | 42.3% | 75.7% | 92.2% | 54.1% |  | 47% | 7.4% (active) | 81.7% | 95% | 66.6% | 82.3% | 67% | 72.3% | 65 | 67.5 |  |  |
| CCCCNc1ccc2c3c1cccc3c(=O)n1c3ccccc3nc21 | 90.9% | 58.6% | 70.2% | 81.8% | 43.2% | 96.1% | 75% | 80.5% | 106% | 110% | 85.8% | 96.4% | 41.8% | 95.3% | 93.1 | 91.3 | 69.4% | 15.6% |
| Cn1cc(-c2ccc(-c3cn(C)c4ncccc34)[nH]2)c2cccnc21 | 75.6% | -81.3% (active) | -30% (active) |  | 54.6% | 83.3% | 28.3% | 31.9% | 23.3% | -6.91% (active) | -44.4% (active) | 106% | 73.8% | -36.9% (active) | 45.7 | 76 |  |  |
| O=C(CCCCN1CCOCC1)Nc1ccc(Cn2nnc3c2C(=O)c2nnn(Cc4ccc(NC(=O)CCCCN5CCOCC5)cc4)c2C3=O)cc1 | -46.6% (active) |  | 13.6% | -4.59% (active) | 7.17% (active) | -91.1% (active) |  | -18% (active) | -36.2% (active) | -23% (active) | -73.9% (active) | -68.2% (active) | -68.3% (active) | -58.2% (active) | 12.5 | 11 | -37.3% (active) | -22.2% (active) |
| O=c1c2cccc3c(Nc4c(F)cccc4F)ccc(c32)c2nc3ccccc3n12 | 93.8% | 50.6% |  | 88% | 62% | 109% | 72.5% | 75.4% | 92.9% | 99.5% | 82.9% | 89.1% | 53.4% | 91.5% | 110 | 95.4 | 74.1% | 21.5% |
| COc1ccc(/C=C2\N=C3SC=C(N)N3C2=O)cc1 | 20.4% | -4.09% (active) | 19.5% | 33% | -33% (active) | 5.67% (active) | -40.2% (active) | -28.8% (active) | 35.7% | 59.9% | 21.5% | 45.6% | 9.81% (active) | 24.2% | 50.4 | 42.3 | -15.9% (active) | -21.3% (active) |
